Results taken from PubChem BioAssay (EPA / NIEHS).
The source made the active and inactive calls. Rule for the calls: active = hit-call score of the fitted dose curve at least 0.9, where 1 is the maximum; inactive = score below 0.9.

Key:
Details in all cases: mRNA level, 48 h; actives raise or lower the signal
[1] = read-out: Potassium channel subfamily K member 1 (KCNK1), KCNK1 (gene 3775); assay: LTEA_HepaRG_KCNK1: Life Technologies and Expression Analysis (LTEA) Assay for Potassium channel subfamily K member 1 (KCNK1) using HepaRG (AID 2283511)
Procedure, shortened: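 Gain or loss of KCNK1 mRNA is the read-out, quantified by qRT-PCR against three housekeeping genes after 48 h chemical treatment of human HepaRG liver cells. Concentrations ran from 100 uM downward in half-log steps, vehicle 0.5% DMSO.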

[2] = read-out: Keratin 19 (KRT19), KRT19 (gene 3880); assay: LTEA_HepaRG_KRT19: Life Technologies and Expression Analysis (LTEA) Assay for Keratin 19 (KRT19) using HepaRG (AID 2283512)
Procedure, shortened: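 Readout is qRT-PCR of KRT19 mRNA, normalized to ACTB, GAPDH and POLR2A, from HepaRG cells treated 48 h with eight-point half-log dilutions topping at 100 uM. Activity in either direction is scored relative to 0.5% DMSO vehicle.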

[3] = read-out: JUN Transcription Factor, JUN (gene 3725); assay: LTEA_HepaRG_JUN: Life Technologies and Expression Analysis (LTEA) Assay for JUN Transcription Factor using HepaRG (AID 2283513)
Procedure, shortened: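 Cells plated 48 h, medium switched to serum-free induction medium, then dosed 48 h (100 uM top, half-log dilutions, 0.5% DMSO). RNA isolated; JUN measured by qRT-PCR against three housekeeping genes; gain or loss fitted relative to DMSO.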

[4] = read-out: Lipase C (LIPC), LIPC (gene 3990); assay: LTEA_HepaRG_LIPC: Life Technologies and Expression Analysis (LTEA) Assay for Lipase C (LIPC) using HepaRG (AID 2283514)
Procedure, shortened: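 Read-out is LIPC transcript level by TaqMan qRT-PCR, normalized to three housekeeping genes, after 48 h chemical treatment of human HepaRG liver cells. Curves span eight concentrations topping at 100 uM; activity in either direction scored relative to 0.5% DMSO.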

[5] = read-out: Lipoprotein lipase (LPL), LPL (gene 4023); assay: LTEA_HepaRG_LPL: Life Technologies and Expression Analysis (LTEA) Assay for Lipoprotein lipase (LPL) using HepaRG (AID 2283515)
Procedure, shortened: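 Read-out is LPL transcript level by qRT-PCR, normalized to three housekeeping genes and fitted bidirectionally against the DMSO control. Human HepaRG cells received chemicals for 48 h at up to 100 uM.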

[6] = read-out: MicroRNA 122 (MIR122), gene 406906; assay: LTEA_HepaRG_MIR122: Life Technologies and Expression Analysis (LTEA) Assay for MicroRNA 122 (MIR122) using HepaRG (AID 2283516); note: the transcript read is the microRNA miR-122
Procedure, shortened: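 HepaRG plated 48 h, switched to serum-free induction medium, then treated in duplicate for 48 h (100 uM top, half-log steps, 0.5% DMSO vehicle). RNA isolated, qRT-PCR performed, concentration-response fitted both directions relative to DMSO.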

[7] = read-out: matrix metalloproteinase-10 (MMP10), MMP10 (gene 4319); assay: LTEA_HepaRG_MMP10: Life Technologies and Expression Analysis (LTEA) Assay for matrix metalloproteinase-10 (MMP10) using HepaRG (AID 2283517)
Procedure, shortened: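 Gain or loss of MMP10 mRNA is fitted relative to the 0.5% DMSO vehicle. The human hepatic line HepaRG receives a 48-hour serum-free exposure, in duplicate, with a maximum concentration of 100 uM.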

[8] = read-out: MYC, MYC (gene 4609); assay: LTEA_HepaRG_MYC: Life Technologies and Expression Analysis (LTEA) Assay for MYC using HepaRG (AID 2283518)
Procedure, shortened: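 Expression changes were scored by TaqMan qRT-PCR with ACTB, GAPDH and POLR2A normalization. Cultures in serum-free induction medium received duplicate 8-point concentration series, highest 100 uM, for 48 h; DMSO (0.5%) served as baseline.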

[9] = read-out: matrix metalloproteinase-3 (MMP3), MMP3 (gene 4314); assay: LTEA_HepaRG_MMP3: Life Technologies and Expression Analysis (LTEA) Assay for matrix metalloproteinase-3 (MMP3) using HepaRG (AID 2283519)
Procedure, shortened: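 HepaRG, human; 48 h dosing, 8 conc. (max 100 uM, half-log), duplicate, 0.5% DMSO. Readout: MMP3 transcript by Fluidigm TaqMan qRT-PCR, ACTB/GAPDH/POLR2A-normalised. Gain or loss fitted vs DMSO.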

[10] = read-out: Paternally Expressed 10 (PEG10), PEG10 (gene 23089); assay: LTEA_HepaRG_PEG10: Life Technologies and Expression Analysis (LTEA) Assay for Paternally Expressed 10 (PEG10) using HepaRG (AID 2283520)
Procedure, shortened: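 HepaRG, 48 h post-plating → serum-free induction medium → 48 h chemical exposure (duplicate, 8-pt, max 100 uM, half-log, 0.5% DMSO) → lysis in RLT → TaqMan qRT-PCR for PEG10, ACTB/GAPDH/POLR2A normalisation.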

[11] = read-out: Nuclear factor NF-kappa-B p105 subunit (Homo sapiens) (UniProt P19838); assay: LTEA_HepaRG_NFKB1: Life Technologies and Expression Analysis (LTEA) Assay for Nuclear Factor Kappa B Subunit 1 (NFKB1) using HepaRG (AID 2283521)
Procedure, shortened: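 NFKB1 transcript was measured by TaqMan qRT-PCR on Fluidigm arrays, normalised to three housekeeping genes and fitted in both directions against 0.5% DMSO. HepaRG cells were dosed in duplicate for 48 h in serum-free induction medium, eight half-log steps from 100 uM.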

[12] = read-out: Protein phosphatase 2A (PPP2R4), PTPA (gene 5524); assay: LTEA_HepaRG_PPP2R4: Life Technologies and Expression Analysis (LTEA) Assay for Protein phosphatase 2A (PPP2R4) using HepaRG (AID 2283522)
Procedure, shortened: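 Readout is PPP2R4 transcript level by microfluidic qRT-PCR after 48 h chemical treatment of human HepaRG liver cells. Concentrations spanned 100 uM downward in half-log steps; gain or loss of signal was fitted relative to DMSO.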

[13] = read-out: Phosphatase and tensin (PTEN), PTEN (gene 5728); assay: LTEA_HepaRG_PTEN: Life Technologies and Expression Analysis (LTEA) Assay for Phosphatase and tensin (PTEN) using HepaRG (AID 2283523)
Procedure, shortened: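 Read-out is PTEN transcript level by multiplexed TaqMan qRT-PCR after 48 h chemical treatment of human HepaRG cultures in serum-free induction medium. Concentrations spanned 100 uM downward in half-log steps, 0.5% DMSO throughout; activity fitted in both directions against vehicle.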

[14] = read-out: solute carrier (SLC22A1), SLC22A1 (gene 6580); assay: LTEA_HepaRG_SLC22A1: Life Technologies and Expression Analysis (LTEA) Assay for solute carrier (SLC22A1) using HepaRG (AID 2283524);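 for AC50: differentiated human HepaRG liver cells in serum-free induction medium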
Procedure, shortened: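 HepaRG (human liver line), 48 h dosing in serum-free induction medium; 8 conc., half-log down from 100 uM, 0.5% DMSO vehicle, duplicates. Endpoint: SLC22A1 mRNA, qRT-PCR, housekeeping-normalized; gain/loss fit vs DMSO.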

[15] = read-out: Pyruvate Dehydrogenase Kinase 4 (PDK4), PDK4 (gene 5166); assay: LTEA_HepaRG_PDK4: Life Technologies and Expression Analysis (LTEA) Assay for Pyruvate Dehydrogenase Kinase 4 (PDK4) using HepaRG (AID 2283525)
Procedure, shortened: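 In this multiplexed human HepaRG expression assay, cells are treated 48 h with test chemicals across an eight-point range starting at 100 uM. PDK4 mRNA changes, normalized to ACTB/GAPDH/POLR2A, are fitted in both directions relative to vehicle.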

[16] = read-out: Nuclear factor erythroid 2-related factor 2 (Homo sapiens) (UniProt Q16236); assay: LTEA_HepaRG_NFE2L2: Life Technologies and Expression Analysis (LTEA) Assay for Nuclear factor erythroid 2-related factor 2 (NFE2L2) Transcription Factor using HepaRG (AID 2283527)
Procedure, shortened: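 Transcript level of NFE2L2 is the read-out, measured by microfluidic TaqMan qRT-PCR and normalized to three housekeeping genes. Human HepaRG cultures received test chemical for 48 h at up to 100 uM in half-log steps. Gain or loss of signal is fitted relative to 0.5% DMSO.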

[17] = read-out: succinate dehydrogenase complex iron sulfur subunit B (SDHB), SDHB (gene 6390); assay: LTEA_HepaRG_SDHB: Life Technologies and Expression Analysis (LTEA) Assay for succinate dehydrogenase complex iron sulfur subunit B (SDHB) using HepaRG (AID 2283528)
Procedure, shortened: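 SDHB transcript level read by TaqMan qRT-PCR, housekeeping-normalised (ACTB, GAPDH, POLR2A), after 48 h chemical treatment of plated HepaRG cells; eight concentrations top 100 uM, half-log steps, 0.5% DMSO, duplicates; fitted both directions against DMSO.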

[18] = read-out: Signal transducer and activator of transcription 3 (Homo sapiens) (UniProt P40763); assay: LTEA_HepaRG_STAT3: Life Technologies and Expression Analysis (LTEA) Assay for Signal transducer and activator of transcription (STAT3) using HepaRG (AID 2283529)
Procedure, shortened: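 Read-out is STAT3 mRNA level by qRT-PCR, normalized to three housekeeping genes, in human HepaRG liver cells treated for 48 h. Concentrations ran from 100 uM downward in half-log steps; curves were fitted for gain or loss relative to 0.5% DMSO.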

[19] = read-out: solute carrier (SLCO1B1), SLCO1B1 (gene 10599); assay: LTEA_HepaRG_SLCO1B1: Life Technologies and Expression Analysis (LTEA) Assay for solute carrier (SLCO1B1) using HepaRG (AID 2283530)
Procedure, shortened: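 Human HepaRG cultures treated for 48 h with an eight-concentration half-log series topping at 100 uM; SLCO1B1 measured by qRT-PCR and fitted bidirectionally relative to DMSO.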

[20] = read-out: NAD(P)H dehydrogenase [quinone] 1 (NQO1), NQO1 (gene 1728); assay: LTEA_HepaRG_NQO1: Life Technologies and Expression Analysis (LTEA) Assay for NAD(P)H dehydrogenase [quinone] 1 (NQO1) using HepaRG (AID 2283526)
Procedure, shortened: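 HepaRG, 48 h post-plating → serum-free induction medium → test chemical 48 h (duplicate, 100 uM top, half-log x8, 0.5% DMSO) → RNA isolation → qRT-PCR, ACTB/GAPDH/POLR2A normalization; bidirectional curve fit vs DMSO baseline.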

Measured: AC50

Sequence of Signal transducer and activator of transcription 3 (Homo sapiens) (P40763 whole entry, looked up): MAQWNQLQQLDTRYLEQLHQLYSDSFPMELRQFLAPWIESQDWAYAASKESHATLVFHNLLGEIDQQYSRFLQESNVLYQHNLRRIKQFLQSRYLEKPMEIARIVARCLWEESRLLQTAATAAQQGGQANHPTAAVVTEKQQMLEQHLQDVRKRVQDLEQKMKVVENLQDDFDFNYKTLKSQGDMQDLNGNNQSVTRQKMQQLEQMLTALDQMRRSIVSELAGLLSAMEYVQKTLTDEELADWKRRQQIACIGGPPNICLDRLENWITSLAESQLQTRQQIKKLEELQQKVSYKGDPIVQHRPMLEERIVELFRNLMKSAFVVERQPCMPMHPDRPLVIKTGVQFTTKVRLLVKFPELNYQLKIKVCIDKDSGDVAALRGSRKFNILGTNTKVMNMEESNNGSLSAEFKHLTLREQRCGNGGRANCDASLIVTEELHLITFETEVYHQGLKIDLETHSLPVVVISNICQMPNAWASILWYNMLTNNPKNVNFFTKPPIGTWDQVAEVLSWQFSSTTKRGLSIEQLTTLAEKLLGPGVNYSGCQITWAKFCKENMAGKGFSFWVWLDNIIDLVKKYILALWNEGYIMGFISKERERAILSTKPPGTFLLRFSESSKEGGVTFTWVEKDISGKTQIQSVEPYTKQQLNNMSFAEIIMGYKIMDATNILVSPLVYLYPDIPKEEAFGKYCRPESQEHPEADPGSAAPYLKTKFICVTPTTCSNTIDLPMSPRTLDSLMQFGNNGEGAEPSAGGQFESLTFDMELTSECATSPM
Sequence of Nuclear factor NF-kappa-B p105 subunit (Homo sapiens) (P19838 whole entry, looked up): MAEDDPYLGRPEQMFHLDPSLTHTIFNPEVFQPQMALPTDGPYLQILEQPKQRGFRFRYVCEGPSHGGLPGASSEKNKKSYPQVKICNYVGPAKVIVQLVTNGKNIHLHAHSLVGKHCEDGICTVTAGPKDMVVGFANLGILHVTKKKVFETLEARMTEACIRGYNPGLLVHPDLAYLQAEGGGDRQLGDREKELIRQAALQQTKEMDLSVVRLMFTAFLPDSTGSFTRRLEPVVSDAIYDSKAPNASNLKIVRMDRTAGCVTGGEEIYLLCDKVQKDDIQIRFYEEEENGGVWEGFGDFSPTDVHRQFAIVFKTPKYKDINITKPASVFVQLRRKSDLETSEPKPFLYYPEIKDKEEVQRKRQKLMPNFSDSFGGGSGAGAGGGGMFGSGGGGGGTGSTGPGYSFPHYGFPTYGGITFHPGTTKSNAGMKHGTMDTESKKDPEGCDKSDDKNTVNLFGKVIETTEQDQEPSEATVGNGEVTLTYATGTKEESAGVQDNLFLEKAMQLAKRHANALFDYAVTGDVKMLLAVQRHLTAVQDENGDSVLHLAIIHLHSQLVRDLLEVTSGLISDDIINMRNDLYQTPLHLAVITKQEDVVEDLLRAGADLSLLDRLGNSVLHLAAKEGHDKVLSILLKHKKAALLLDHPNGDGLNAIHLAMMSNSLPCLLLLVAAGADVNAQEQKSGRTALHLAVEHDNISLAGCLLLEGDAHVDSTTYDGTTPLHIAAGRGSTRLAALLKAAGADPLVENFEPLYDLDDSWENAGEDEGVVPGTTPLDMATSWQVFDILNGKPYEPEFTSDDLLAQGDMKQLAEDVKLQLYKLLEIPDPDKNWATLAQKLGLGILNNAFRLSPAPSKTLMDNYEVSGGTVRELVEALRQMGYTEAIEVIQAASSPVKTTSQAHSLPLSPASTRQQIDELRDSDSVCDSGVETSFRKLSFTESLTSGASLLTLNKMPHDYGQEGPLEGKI
Sequence of Nuclear factor erythroid 2-related factor 2 (Homo sapiens) (Q16236 whole entry, looked up): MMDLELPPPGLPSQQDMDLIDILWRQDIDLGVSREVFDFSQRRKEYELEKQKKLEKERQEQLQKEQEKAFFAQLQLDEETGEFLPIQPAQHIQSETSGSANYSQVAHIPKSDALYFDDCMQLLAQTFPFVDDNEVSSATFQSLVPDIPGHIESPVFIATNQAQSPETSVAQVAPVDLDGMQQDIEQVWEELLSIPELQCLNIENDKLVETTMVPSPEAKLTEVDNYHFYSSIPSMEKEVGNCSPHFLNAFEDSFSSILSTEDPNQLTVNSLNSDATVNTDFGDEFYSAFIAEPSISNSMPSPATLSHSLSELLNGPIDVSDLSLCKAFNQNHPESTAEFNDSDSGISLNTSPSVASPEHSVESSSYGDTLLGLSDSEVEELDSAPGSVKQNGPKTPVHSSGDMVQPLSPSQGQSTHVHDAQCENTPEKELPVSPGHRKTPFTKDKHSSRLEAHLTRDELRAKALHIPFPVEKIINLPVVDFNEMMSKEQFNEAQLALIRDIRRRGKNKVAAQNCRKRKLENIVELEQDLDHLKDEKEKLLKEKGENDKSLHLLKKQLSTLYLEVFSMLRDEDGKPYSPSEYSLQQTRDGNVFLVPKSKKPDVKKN

CC(C)N1C(=O)N(c2ccccc2)CSC1=NC(C)(C)C
active: [2] 50000 nM | [4] 72200 nM | [5] 78700 nM | [6] 81400 nM | [8] 72200 nM | [9] 26400 nM | [10] 12700 nM | [12] 77400 nM | [14] 81400 nM | [15] 87800 nM | [17] 50000 nM
inactive: [1] | [3] | [7] | [11] | [13] | [16] | [18] | [19]

CCOc1nc(C(Cl)(Cl)Cl)ns1
active: [1] 1220 nM | [3] 1890 nM | [4] 944 nM | [5] 1060 nM | [6] 682 nM | [8] 1030 nM | [9] 2930 nM | [11] 1720 nM | [12] 801 nM | [13] 1250 nM | [14] 1340 nM | [15] 950 nM | [20] 993 nM | [16] 1120 nM | [18] 50000 nM | [19] 1880 nM
inactive: [2] | [7] | [10] | [17]

Nc1cnn(-c2ccccc2)c(=O)c1Cl
not listed: [20]
inactive: all other assays above

COc1cc(OC)nc(NC(=O)NS(=O)(=O)c2ncccc2OCC(F)(F)F)n1
active: [15] 129 nM | [19] 9920 nM
not listed: [20]
inactive: all other assays above

CCOP(=S)(OCC)Oc1nc(Cl)n(C(C)C)n1
active: [5] 64700 nM | [14] 12200 nM | [15] 1820 nM
not listed: [20]
inactive: all other assays above

CC1(C)CON(Cc2ccccc2Cl)C1=O
active: [10] 22500 nM
not listed: [3]
inactive: all other assays above

COP(=O)(OC)O/C(C)=C/C(=O)N(C)C
inactive: all assays above
